In PubChem BioAssay (NCI):
The panel holds about 79,000 compounds, 15% with a hit somewhere; the sample as a whole holds those more often. Calls of active or inactive are those of the source. Cut-off read from the data, not from the text of the source: active = growth inhibition above about 70%; inactive = the rest.

Assays:
[1] = NCI Yeast Anticancer Drug Screen. Data for the rad50 strain (AID 155);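 note: 0% = growth of vehicle-only cultures of the same strain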; conditions: S. cerevisiae rad50 strain growth inhibition, stronger effect = higher value
How it was run: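 Readout: growth inhibition relative to vehicle-treated cultures. Compound exposure was carried out in a genetically defined yeast strain deficient in DNA damage repair.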

[2] = NCI Yeast Anticancer Drug Screen. Data for the mec2-1 strain (AID 157); conditions: S. cerevisiae mec2-1 strain, stronger effect = higher value
How it was run: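 Readout is yeast growth inhibition, normalised to vehicle-treated controls, in the mec2-1 strain exposed to compound.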

[3] = NCI Yeast Anticancer Drug Screen. Data for the sgs1 mgt1 strain (AID 161);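 note: 0% = growth of cultures given vehicle only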; conditions: S. cerevisiae sgs1 mgt1 strain, stronger effect = higher value
How it was run: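 Yeast cells carrying a defined DNA-repair defect were exposed to test compounds. Growth inhibition was measured relative to vehicle-treated controls.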

[4] = NCI Yeast Anticancer Drug Screen. Data for the cln2 rad14 strain (AID 165);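 note: 0% = growth equal to vehicle treated cultures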; conditions: S. cerevisiae cln2 rad14 strain, stronger effect = higher value
How it was run: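 Relative to vehicle controls, growth inhibition of compound-treated cln2 rad14 yeast was recorded.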

[5] = NCI Yeast Anticancer Drug Screen. Data for the bub3 strain (AID 167); conditions: S. cerevisiae bub3 mutant strain, stronger effect = higher value
How it was run: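 Readout: yeast growth inhibition, expressed relative to vehicle-only wells. The test organism is a mutant strain from a panel with lesions in DNA repair or checkpoint genes.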

[6] = NCI Yeast Anticancer Drug Screen. Data for the mlh1 rad18 strain (AID 175); conditions: S. cerevisiae mlh1 rad18 strain growth inhibition, stronger effect = higher value
How it was run: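 Test agents were incubated with a yeast strain of defined genotype (DNA damage repair defect). Inhibition of growth was derived by comparison with vehicle-exposed cultures.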

[7] = at 5.0 µM (retest, dose inferred, filed as 0.5)
[8] = at 50.0 µM (retest, dose inferred, filed as 5.0)

Measured: growth inhibition

COc1cccc(N2C(=O)C3CC(CC(C)(C)C)c4c([nH]c5ccccc45)C3C2=O)c1 (stereo not given)
inactive: [1]; [7] 10% | [1]; [8] 33% | [1]; at 50.0 µM 33.6% | [2]; [7] 10% | [2]; [8] 22% | [2]; at 50.0 µM 27.6% | [3]; [7] 13% | [3]; [8] 20% | [3]; at 50.0 µM 35.9% | [4]; [7] -4% | [4]; [8] 33% | [4]; at 50.0 µM 19.7% | [5]; [7] 13% | [5]; [8] 11% | [5]; at 50.0 µM 63.4% | [6]; [7] 8% | [6]; [8] 30% | [6]; at 50.0 µM 23.3%

CCOc1cc(/C=N/NC(=S)NC23CC4CC(CC(C4)C2)C3)ccc1O
inactive: [1]; [7] -3% | [1]; [8] 11% | [1]; at 50.0 µM 40.6% | [2]; [7] -5% | [2]; [8] 30% | [2]; at 50.0 µM 40.5% | [3]; [7] 0% | [3]; [8] 61% | [3]; at 50.0 µM 41.3% | [4]; [7] 49% | [4]; [8] 16% | [4]; at 50.0 µM 45.1% | [5]; [7] -7% | [5]; [8] -100% | [5]; at 50.0 µM 9.55% | [6]; [7] 1% | [6]; [8] 29% | [6]; at 50.0 µM 47.6%

OCCOCCO[P+]1(OCCOCCO)n2c3ccc2C(c2ccccc2)=C2C=CC(=N2)C(c2ccccc2)=c2ccc(n21)=C(c1ccccc1)C1=NC(=C3c2ccccc2)C=C1
active: [1]; [7] 99% | [1]; [8] 98% | [1]; at 50.0 µM 91.3% | [2]; [7] 100% | [2]; [8] 99% | [2]; at 50.0 µM 92.2% | [3]; [7] 99% | [3]; [8] 98% | [3]; at 50.0 µM 92% | [4]; [7] 97% | [4]; [8] 99% | [4]; at 50.0 µM 91.4% | [5]; [7] 100% | [5]; [8] 99% | [5]; at 50.0 µM 89% | [6]; [7] 97% | [6]; [8] 98% | [6]; at 50.0 µM 85.8%

C/C(=N\NC(=S)N(C)C1CCCCC1)c1ccc2ccccc2n1
inactive: [1]; [7] 18% | [2]; [7] 28% | [3]; [7] 28% | [4]; [7] 33% | [5]; [7] 33% | [6]; [7] 19%
active: [1]; [8] 88% | [1]; at 50.0 µM 83.2% | [2]; [8] 97% | [2]; at 50.0 µM 80.2% | [3]; [8] 93% | [3]; at 50.0 µM 81.8% | [4]; [8] 88% | [4]; at 50.0 µM 84% | [5]; [8] 96% | [5]; at 50.0 µM 76.9% | [6]; [8] 97% | [6]; at 50.0 µM 89.2%

c1ccc(CSc2nnc3c4ccccc4c4ccccc4c3n2)cc1
inactive: [1]; [7] -4% | [1]; [8] 5% | [1]; at 50.0 µM -22.6% | [2]; [7] 8% | [2]; [8] -22% | [2]; at 50.0 µM -19.7% | [3]; [7] 5% | [3]; [8] 5% | [3]; at 50.0 µM -5.3% | [4]; [7] -21% | [4]; [8] -12% | [4]; at 50.0 µM 29.4% | [5]; [7] 8% | [5]; [8] 13% | [5]; at 50.0 µM -9.25% | [6]; [7] 1% | [6]; [8] 3% | [6]; at 50.0 µM 42%

Cc1ccnc(NC(c2ccccc2)c2ccc3cccnc3c2O)c1 (stereo not given)
active: [1]; [8] 95% | [1]; at 50.0 µM 98.3% | [2]; [8] 97% | [2]; at 50.0 µM 96.3% | [3]; [8] 95% | [3]; at 50.0 µM 97.7% | [4]; [8] 95% | [4]; at 50.0 µM 95.4% | [5]; [8] 96% | [5]; at 50.0 µM 98.7% | [6]; [8] 95% | [6]; at 50.0 µM 97.4%
inactive: [1]; [7] 0% | [2]; [7] -5% | [3]; [7] -3% | [4]; [7] -7% | [5]; [7] -6% | [6]; [7] 6%

CCC[CH2][Sn]([CH2]CCC)([O]C(=O)C(OC(C)=O)c1ccccc1)[O]C(=O)C(OC(C)=O)c1ccccc1 (stereo not given)
active: [1]; [8] 98% | [1]; at 50.0 µM 98.5% | [2]; [8] 98% | [2]; at 50.0 µM 97.8% | [3]; [8] 97% | [3]; at 50.0 µM 98.5% | [4]; [8] 97% | [4]; at 50.0 µM 96.4% | [5]; [7] 71% | [5]; [8] 97% | [5]; at 50.0 µM 98% | [6]; [8] 98% | [6]; at 50.0 µM 98.5%
inactive: [1]; [7] 52% | [2]; [7] 43% | [3]; [7] 45% | [4]; [7] 31% | [6]; [7] 60%

O=[N+]([O-])c1ccc2c(N=Nc3ccc4ccccc4c3O)c(O)cc(S(=O)(=O)O)c2c1
inactive: [1]; [7] 32% | [1]; [8] 34% | [2]; [7] 13% | [2]; [8] 17% | [2]; at 50.0 µM 55.8% | [3]; [7] 17% | [3]; [8] 29% | [4]; [7] -32% | [4]; [8] -68% | [4]; at 50.0 µM 30.6% | [5]; [7] -7% | [5]; [8] 22% | [6]; [7] 9% | [6]; [8] 36%
active: [1]; at 50.0 µM 85.6% | [3]; at 50.0 µM 74.7% | [5]; at 50.0 µM 82.7% | [6]; at 50.0 µM 86.5%

O=C(Nc1ccccc1-c1nn(C(=S)Nc2ccccc2)c(=S)n(C(=S)Nc2ccccc2)c1=O)C(F)(F)F
inactive: [1]; [7] 6% | [1]; [8] 59% | [1]; at 50.0 µM 47.1% | [2]; [7] 2% | [3]; [7] 10% | [3]; at 50.0 µM 46.5% | [4]; [7] 7% | [4]; [8] 38% | [4]; at 50.0 µM 17.2% | [5]; [7] -41% | [5]; [8] 50% | [5]; at 50.0 µM 15.4% | [6]; [7] 3%
active: [2]; [8] 87% | [2]; at 50.0 µM 88.1% | [3]; [8] 77% | [6]; [8] 88% | [6]; at 50.0 µM 81.5%

CN(C)c1ccc(C(=C2C=CC(=[N+](C)C)C=C2)c2ccc(N(C)C)cc2)cc1 (tested in a mixture with another compound)
active: [1]; [7] 98% | [1]; [8] 90% | [1]; at 50.0 µM 87.5% | [2]; [7] 99% | [2]; [8] 93% | [2]; at 50.0 µM 88% | [3]; [7] 98% | [3]; [8] 95% | [3]; at 50.0 µM 89.7% | [4]; [7] 99% | [4]; [8] 95% | [4]; at 50.0 µM 87.7% | [5]; [7] 98% | [5]; [8] 93% | [5]; at 50.0 µM 88.5% | [6]; [7] 98% | [6]; [8] 91% | [6]; at 50.0 µM 86.5%
